Calls of active or inactive are those of the source.

This experiment has as its system XIP peptide (Xip251-270) binding. The experiment in a line: XIP fragment 251-270 binding compounds – biochemical, small-molecule microarray, fluorescence 635/667 nm, 0.1 µg/mL protein, primary screen (AID 1182). As to conditions: fluorescent protein binding, 635 nm, higher = more signal, called active from +8 up or from −8 down.
For `C=C(C(=O)CC[C@@H](OC(=O)c1ccccc1-c1ccccc1C(=O)O)c1ccc(OCCO)cc1)C(C)C`, the composite z-score is -0.206 (inactive).
The same measure for `O=C(c1ccccc1)N1Cc2ccccc2C[C@@]2(N=C(c3ccc(OCCCO)cc3)O[C@H]2c2ccccc2)C1=O`: 0.742 (inactive); for `CC(C)C[C@@H]1NC(=O)[C@@H]2C[C@H](C(=O)NCCCCCNC(=O)CS)[C@H](c3ccc(O)cc3)N2C1=O`: 0.741 (inactive); for `COC(=O)c1ccc(OC)c(/C=C\CC(OC(=O)c2ccncc2)c2ccccc2)c1` (stereo not given): 0.601 (inactive).
Under `COC(=O)C(CC#Cc1ccc2c(c1)[C@]1(C(=O)N2)[C@H](C(N)=O)[C@H]2C(=O)O[C@H](c3ccccc3)[C@H](c3ccccc3)N2[C@@H]1c1ccccc1OCCO)C(=O)OC` stands 0.898 (inactive); under `C=CCNC(=O)[C@H]1[C@@H]2C(=O)O[C@@H](c3ccccc3)[C@@H](c3ccccc3)N2[C@@H](c2ccc(O)cc2)[C@]12C(=O)Nc1ccc(C#CCC(C(=O)OC)C(=O)OC)cc12`, 0.835 (inactive); under `C#CCN(C(=O)OC(C)(C)C)[C@H](CO)c1ccccc1`, -0.235 (inactive).
Under `COCCCNC(=O)[C@@]1(Cc2ccccc2I)c2ccccc2C(=O)N(C2CCCCC2)[C@H]1c1ccc(CO)cc1` stands 0.26 (inactive).
For the compound `COC(=O)[C@@]1(Cc2ccc(F)cc2)[C@H]2c3cc(C(=O)N4CCCC4)n(CCSCCO)c3C[C@H]2CN1C(=O)c1ccccc1`, the composite z-score was 0.159 (inactive).
Under `COC(=O)[C@]1(Cc2ccccc2N=[N+]=[N-])N=C(c2ccc(OCCCO)cc2)O[C@@H]1c1ccccc1CN=[N+]=[N-]` stands 0.11 (inactive).

The values above are taken from PubChem BioAssay.
